Our source for the inhibition values is PubChem BioAssay.

Active and inactive are the calls of the source.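 How the source made its calls, unless noted: active means mean inhibition above 46.68%, the untreated control wells mean plus 3 SD; inactive means the rest.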

The target of assay [1] is Nuclear receptor coactivator 1 (Homo sapiens) (UniProt Q15788). Put plainly: NCOA1 GAL4-fusion reporter inhibition – cell-based, luminescence, quadruplicate, confirmation (AID 588820).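 Further: 0% = DMSO wells and 100% = gossypol 36 µM treated wells.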 Conditions: HEK293 GAL4-SRC1 luciferase reporter, at 3.6 µM, stronger effect = higher value. In general terms: In a reporter assay the amount or activity of a reporter protein is the signal.
Nuclear receptor coactivator 1 (Homo sapiens), sequence (Q15788 whole entry, looked up, the tested form may be a part): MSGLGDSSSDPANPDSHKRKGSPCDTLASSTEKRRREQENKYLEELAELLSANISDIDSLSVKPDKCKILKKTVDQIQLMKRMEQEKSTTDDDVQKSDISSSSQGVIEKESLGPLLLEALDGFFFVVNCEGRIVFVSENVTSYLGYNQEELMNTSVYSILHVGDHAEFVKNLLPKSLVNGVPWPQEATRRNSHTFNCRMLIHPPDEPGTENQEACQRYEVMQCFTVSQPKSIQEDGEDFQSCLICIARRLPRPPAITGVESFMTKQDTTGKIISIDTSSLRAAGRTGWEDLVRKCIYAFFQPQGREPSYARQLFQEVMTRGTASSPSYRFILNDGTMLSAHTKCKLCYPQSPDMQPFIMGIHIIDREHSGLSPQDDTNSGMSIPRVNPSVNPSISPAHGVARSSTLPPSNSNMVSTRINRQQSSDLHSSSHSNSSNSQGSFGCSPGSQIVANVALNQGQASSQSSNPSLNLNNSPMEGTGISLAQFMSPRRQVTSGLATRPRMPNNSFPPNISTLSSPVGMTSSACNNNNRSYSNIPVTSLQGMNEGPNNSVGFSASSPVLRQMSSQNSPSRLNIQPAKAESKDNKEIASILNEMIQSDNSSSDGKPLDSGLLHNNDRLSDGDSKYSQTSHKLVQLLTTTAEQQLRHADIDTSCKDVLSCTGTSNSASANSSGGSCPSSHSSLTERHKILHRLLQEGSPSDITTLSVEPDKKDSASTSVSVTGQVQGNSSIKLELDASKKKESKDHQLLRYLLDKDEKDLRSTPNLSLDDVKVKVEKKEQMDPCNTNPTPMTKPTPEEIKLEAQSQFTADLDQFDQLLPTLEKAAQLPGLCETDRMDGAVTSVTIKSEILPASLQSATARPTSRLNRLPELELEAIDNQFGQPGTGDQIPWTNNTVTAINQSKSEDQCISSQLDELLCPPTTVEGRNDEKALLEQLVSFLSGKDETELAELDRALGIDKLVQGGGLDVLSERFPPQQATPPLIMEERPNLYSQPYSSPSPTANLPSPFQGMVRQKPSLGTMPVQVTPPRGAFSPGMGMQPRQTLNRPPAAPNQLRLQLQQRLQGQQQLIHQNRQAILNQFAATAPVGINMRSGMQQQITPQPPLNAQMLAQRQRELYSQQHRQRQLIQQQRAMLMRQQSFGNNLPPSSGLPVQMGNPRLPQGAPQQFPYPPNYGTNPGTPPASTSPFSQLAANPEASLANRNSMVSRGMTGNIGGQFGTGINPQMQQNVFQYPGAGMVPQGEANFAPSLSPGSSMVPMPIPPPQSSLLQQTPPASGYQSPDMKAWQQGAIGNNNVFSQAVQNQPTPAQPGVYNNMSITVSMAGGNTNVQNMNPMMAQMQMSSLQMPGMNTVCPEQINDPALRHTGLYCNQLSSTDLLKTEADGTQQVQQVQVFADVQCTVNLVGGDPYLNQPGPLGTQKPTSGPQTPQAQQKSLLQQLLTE
Assay [2] can be described thus: repression of VP16-driven luciferase reporter – cell-based, luminescence, high throughput, counter-screen for SRC1 inhibitor project (AID 588824; in the data active means inhibition above about 25%). Conditions: cell-based VP16 transactivation luciferase luminescence; at 3.6 µM; stronger effect = higher value.

Broadly, the inhibition is the drop in the measured response relative to a control, in per cent.

Turning to `CCCCCCn1nc(C(=O)OCC(=O)c2c(N)n(C)c(=O)n(C)c2=O)c2ccccc2c1=O`, the inhibition in assay [1] was -6.84% (inactive); in assay [2], -3.36% (inactive).
For `CC(C)N(C)c1ncnc2c1ncn2[C@H]1CN(Cc2ccncc2)C[C@@H](CO)O1`, the inhibition in assay [1] was -19.9% (inactive); in assay [2], -7.41% (inactive).
Consider `CC(=O)c1ccc(S(=O)(=O)N2CCN(CCOc3ccc(Br)cc3)CC2)cc1`, for which the inhibition is 2.32% (inactive) in assay [1] and 25.4% (active) in assay [2].
As to `O=C1c2cccc(OCc3ccc(F)cc3)c2CCN1Cc1ccccc1`, the figures for the inhibition in assay [1] and in assay [2] were 20.6% (inactive) and 13.6% (inactive), respectively.
With `O=C(Nc1cc(Cl)ccc1N1CCOCC1)c1ccco1`, the inhibition is 1.28% (inactive) in assay [1] and -5.91% (inactive) in assay [2].
For `COc1ccc(OC)c(/C=C2\NC(=O)NC2=O)c1` the same measures were 29.5% (inactive) and 15.5% (inactive).
In the case of `NS(=O)(=O)c1ccc(NC(=O)CCCCC(=O)Nc2ccc(S(N)(=O)=O)cc2)cc1`, the inhibition in assay [1] is -1.93% (inactive); in assay [2], -4.87% (inactive).
`O=C(NCc1ccccc1)C(c1ccccc1)N(Cc1cccs1)C(=O)c1cnccn1` (centres undefined): the inhibition was -71.6% (inactive) in assay [1] and -20.6% (inactive) in assay [2].
`Cc1ccccc1-c1ccc(CN2C(C)C(=O)N(Cc3cn(Cc4ccco4)nn3)CCS2(=O)=O)cc1` (centres undefined): the inhibition in assay [1] is 7.13% (inactive); in assay [2] it was 6.95% (inactive).
For `Nc1c(Cl)ncnc1NCCc1ccc(O)cc1` the same measures were -6.45% (inactive) and 27.9% (active).
As to `CCCCc1ccc(NC(=O)Nc2c(C)n(C)n(-c3ccccc3)c2=O)cc1`, the inhibition is -11% (inactive) in assay [1] and 7.24% (inactive) in assay [2].
For `Cc1cccc(C)c1NC(=O)CNC(=O)Cc1c[nH]c2ccccc12`, the inhibition was -0.57% (inactive) in assay [1] and -1.35% (inactive) in assay [2].
For `Cc1cccc(NC(=O)c2cc(S(=O)(=O)N(C)c3ccc(F)cc3)ccc2Cl)n1` the same measures were -17.6% (inactive) and -4.3% (inactive).
Take `CCCCC(=O)NC(c1cccc([N+](=O)[O-])c1)c1ccc2cccnc2c1O` (centres undefined): the inhibition in assay [1] was 13.2% (inactive); in assay [2] it was 24% (inactive).
Turning to `CCOC(=O)c1c(-c2ccccc2)csc1NC(=O)c1nn(CC)cc1Br`, the inhibition was -4.38% (inactive) in assay [1] and -7.57% (inactive) in assay [2].
Consider `CCOC(=O)c1ccc2c(c1)n(CC)c(/C=C/N(C)c1ccccc1)[n+]2CC`, for which the inhibition in assay [1] was 29.7% (inactive); in assay [2] it was 62.3% (active).
With `Cc1ccccc1NC(=S)NNC(=O)c1csc2c1CCC(C)C2` (centres undefined), the figures for the inhibition in assay [1] and in assay [2] were -45.9% (inactive) and -23% (inactive), respectively.
For `Cn1c(O)c(N=NC(=N)N)c2ccccc21` the same measures were 5.65% (inactive) and 11.6% (inactive).
Consider `CCCc1cc(-c2ccc(O)c(OCC)c2)c(C#N)c(N)n1`, for which the inhibition in assay [1] was -3.92% (inactive); in assay [2] it was -2.24% (inactive).
Turning to `O=C(COc1ccc(Cl)cc1Cl)NN1C(=O)C2C3C=CC(C3)C2C1=O` (centres undefined), the inhibition in assay [1] was -1.23% (inactive); in assay [2] it was -10.4% (inactive).
Consider `COc1cccc(-c2cc(C(=O)Nc3cc(C)n(Cc4ccc(Cl)cc4)n3)no2)c1`, for which the inhibition in assay [1] was 1.04% (inactive); in assay [2], 18.9% (inactive).
On the same counts, the results for `COC(=O)c1ccsc1NC(=O)CN1CCN(c2ncccn2)CC1` are -31.8% (inactive) and -17.6% (inactive).
Consider `COc1ccc(-c2csc3ncnc(N4CCN(CCO)CC4)c23)cc1`, for which the results for the inhibition in assay [1] and in assay [2] were 0.84% (inactive) and 9.88% (inactive), respectively.
Regarding `O=C(CCC(=O)Nc1ccc(Br)cc1)N/N=C/c1ccccc1O`, the inhibition in assay [1] is 29.2% (inactive); in assay [2] it was 22.2% (inactive).
`COc1ccc(NC(=O)CCn2c(=S)[nH]c3ccccc3c2=O)cc1`: the inhibition is 2.22% (inactive) in assay [1] and 0.97% (inactive) in assay [2].
For `COc1cccc(CNC(=O)C2CCCN(S(C)(=O)=O)C2)c1` (centres undefined) the same measures were -0.5% (inactive) and 8.47% (inactive).
In the case of `COc1ccc(OC)c(NC(=O)c2cc(-c3c(C)cc(C)cc3O)n[nH]2)c1`, the inhibition was 11.1% (inactive) in assay [1] and 6.02% (inactive) in assay [2].
On the same counts, the results for `Cn1c(=O)c([N+](=O)[O-])c(NCCc2ccccc2)c2ccccc21` are 4.22% (inactive) and 4.74% (inactive).
For `O=c1[nH]cnc2sc3c(c12)CCCC3` the same measures were 10.8% (inactive) and 11.2% (inactive).
For `O=S(=O)(NCC1CN(S(=O)(=O)c2c(F)cccc2F)C1)c1ccc2c(c1)OCCO2`, the results for the inhibition in assay [1] and in assay [2] were 2.79% (inactive) and 17.9% (inactive), respectively.
Regarding `O=C(CCn1cnc(-c2ccccc2)c1-c1ccccc1)N/N=C/c1ccccc1O`, the inhibition in assay [1] was 18.6% (inactive); in assay [2], 11.4% (inactive).
On to `O=C(NC1CCCCC1)c1n[nH]c2c1CCCCC2`, for which the inhibition in assay [1] was -44.7% (inactive); in assay [2] it was -18.1% (inactive).
Regarding `Cc1ccnc(SC2CC(=O)N(c3ccc(C(C)C)cc3)C2=O)n1` (centres undefined), the inhibition in assay [1] is 7.69% (inactive); in assay [2], -8.25% (inactive).
On to `COc1ccc(S(=O)(=O)N(C)c2ccc(C(=O)NCc3ccco3)cc2)cc1OC`, for which the results for the inhibition in assay [1] and in assay [2] were -12.2% (inactive) and -0.34% (inactive), respectively.
On to `COc1ccc(OCCN2CCN(C(=O)c3ccc(OC(F)F)c(OC)c3)CC2)cc1`, for which the inhibition in assay [1] was 2.42% (inactive); in assay [2] it was 2.73% (inactive).
On the same counts, the results for `COC(=O)N(NC(=O)C(O)(CCC(C)C)CCC(C)C)c1ccccc1` are 16.2% (inactive) and 11.5% (inactive).
Consider `N#Cc1c(-c2ccccc2)c(C#N)c2nc3ccccc3n2c1N`, for which the inhibition is 15.8% (inactive) in assay [1] and 17.8% (inactive) in assay [2].
Regarding `COc1cc(-c2cc3nc(NCc4cccs4)ccn3n2)cc(OC)c1OC`, the values for the inhibition in assay [1] and in assay [2] were -21.6% (inactive) and 6.25% (inactive), respectively.
For `COc1cccc2c1OC1(C)CC2NC(=O)N1c1cccc(C(=O)Nc2ccc3c(c2)OCCO3)c1` (centres undefined), the figures for the inhibition in assay [1] and in assay [2] were -28.6% (inactive) and -19.2% (inactive), respectively.
As for `Cc1csc(-c2cc(C(=O)NCc3cc(C(F)(F)F)cc(C(F)(F)F)c3)n[nH]2)c1`, the inhibition in assay [1] was 20.5% (inactive); in assay [2], 47.2% (active).
For the compound `CCCCCCn1c(NCC)nc2c1c(=O)n(C)c(=O)n2C`, the inhibition in assay [1] was -1.77% (inactive); in assay [2], 35.5% (active).
As to `O=C(Nc1ccccc1N1CCOCC1)c1cc(-c2ccncc2)nc2ccccc12`, the inhibition was -29.7% (inactive) in assay [1] and 2.98% (inactive) in assay [2].
On the same counts, the results for `CSC1=NCCCN1C(=O)c1c(-c2ccccc2Cl)noc1C` are 0.66% (inactive) and -14.8% (inactive).
As to `COc1ccccc1NC(=O)NC1(C(=O)N2CCCCC2)CCCCC1`, the inhibition in assay [1] was 4.76% (inactive); in assay [2], 10.3% (inactive).
On the same counts, the results for `Cc1cc(C)c2nc(NNC(=O)c3ccc(S(=O)(=O)N4CC(C)CC(C)C4)cc3)sc2c1` (centres undefined) are 32.4% (inactive) and 30.2% (active).
In the case of `O=C(COc1ccc([N+](=O)[O-])cc1)Nc1ccccc1C(=O)NC1CC1`, the inhibition was 2.87% (inactive) in assay [1] and -1.57% (inactive) in assay [2].
Take `COc1ccccc1CNC(=O)C1CCCN(S(=O)(=O)c2cccc3nsnc23)C1` (centres undefined): the inhibition was -23.4% (inactive) in assay [1] and -0.08% (inactive) in assay [2].
As for `CC(Oc1ccccc1F)C(=O)NNC(=O)CC(C)c1ccccc1` (centres undefined), the inhibition in assay [1] was 12.4% (inactive); in assay [2] it was 2.31% (inactive).
On the same counts, the results for `O=C(NC1CCCCC1)C(c1ccc(F)cc1)N(Cc1ccco1)C(=O)c1csnn1` (centres undefined) are -14.3% (inactive) and -0.45% (inactive).
As to `CSCCC(NC(=O)c1ccco1)C(=O)OCC(=O)N(Cc1ccccc1)C(C)(C)C` (centres undefined), the inhibition in assay [1] is -15.8% (inactive); in assay [2] it was -3.79% (inactive).
For `O=C(NC1CCCC1)C(c1ccccc1)N(Cc1ccco1)C(=O)Cc1cccs1` (centres undefined), the inhibition in assay [1] is 17.7% (inactive); in assay [2], 31.5% (active).
For `Cc1ccc(NC(=O)c2cnc(N3CCN(c4ccccn4)CC3)c3ccccc23)c(Br)c1` the same measures were -15.2% (inactive) and 17.7% (inactive).
On the same counts, the results for `CCOC(=O)N1CCN(C(=O)c2cc(-c3ccncc3)nc3ccccc23)CC1` are -21.2% (inactive) and 3.82% (inactive).
For `CC(C)=CCCC(C)CN1CCC(n2nccc2NC(=O)c2ccccc2)CC1` (centres undefined) the same measures were -6.47% (inactive) and -14.3% (inactive).
Take `COCCOc1ccc(C(F)(F)F)cc1NC(=O)c1ccc(C(F)(F)F)cc1`: the figures for the inhibition in assay [1] and in assay [2] were 6.49% (inactive) and 3.69% (inactive), respectively.
With `O=C1NCCc2c1[nH]c1ccc([N+](=O)[O-])cc21`, the inhibition in assay [1] was 23.1% (inactive); in assay [2] it was 18.1% (inactive).
Take `COCCN(C(=O)C1=COCCO1)c1c(N)n(Cc2ccccc2)c(=O)[nH]c1=O`: the inhibition was -12.3% (inactive) in assay [1] and -15.5% (inactive) in assay [2].
Consider `Cc1ccc(OCCN2CCN(C(=O)CCC(=O)Nc3nnc(CC(C)C)s3)CC2)cc1`, for which the values for the inhibition in assay [1] and in assay [2] were 2.56% (inactive) and 11.8% (inactive), respectively.
`CC(C)Nc1ccc(Nc2ccnc3cc4ccccc4cc23)cc1`: the inhibition is 29.3% (inactive) in assay [1] and 38% (active) in assay [2].
On to `O=C(O)CC1S/C(=N\N=C2CCCCCC2)N(c2ccccc2)C1=O` (centres undefined), for which the inhibition in assay [1] is -22.2% (inactive); in assay [2], -9.41% (inactive).
On the same counts, the results for `Cc1ccc(OCC(=O)Oc2c(C)cccc2C)cc1C` are -3.92% (inactive) and -9.72% (inactive).
As to `CCNc1nc(NC(C)(C)C)nc(N2CCCCC2)n1`, the inhibition is 8.01% (inactive) in assay [1] and 12.6% (inactive) in assay [2].
`Oc1c(C(Nc2nc3ccccc3s2)c2ccco2)ccc2cccnc12` (centres undefined): the inhibition in assay [1] was 28.4% (inactive); in assay [2], 29.8% (active).
On to `Fc1cc2[nH]cnc2cc1Cl`, for which the inhibition was -2.02% (inactive) in assay [1] and -5.47% (inactive) in assay [2].
For the compound `CC(=O)NCCOc1nc(N(C)C)nc(N(C)C)n1`, the inhibition in assay [1] was -4.35% (inactive); in assay [2], 0% (inactive).
As to `Cc1ccc(C)c(CN2C(=O)c3ccccc3S(=O)c3ccc(C(=O)N4CCN(c5ccccn5)CC4)cc32)c1` (centres undefined), the inhibition in assay [1] was -18.5% (inactive); in assay [2], 77.7% (active).
For `CC1Cc2ccccc2N1S(=O)(=O)c1cccc(C(=O)N2CCN(c3ncccn3)CC2)c1` (centres undefined), the inhibition in assay [1] was 16.5% (inactive); in assay [2] it was 77.4% (active).
Regarding `CC(C)c1ccc2c(c1)C(N1CCN(C)CC1)Cc1cccnc1S2` (centres undefined), the values for the inhibition in assay [1] and in assay [2] were 6.3% (inactive) and -5.2% (inactive), respectively.
On the same counts, the results for `COCCn1c(C)cc(C(=O)CSc2nc3ccccc3s2)c1C` are -45.7% (inactive) and 6.14% (inactive).
Turning to `CCN(CC(=O)Nc1ccccc1C(F)(F)F)C(=O)c1ccc2[nH]c3c(c2c1)CC(C)CC3` (centres undefined), the inhibition in assay [1] is -11.7% (inactive); in assay [2], -8.04% (inactive).
As for `CC1Sc2ccc(C(=O)Nc3ccc(S(=O)(=O)N(C)C)cc3)cc2NC1=O` (centres undefined), the inhibition in assay [1] was 9.77% (inactive); in assay [2], 6.36% (inactive).
On the same counts, the results for `O=C1N=C(N2CCCC2)S/C1=C\C=C\c1ccccc1` are -93.8% (inactive) and -50.3% (inactive).
